In PubChem BioAssay (Tox21):
Results filed as inconclusive are left out. Active and inactive are the calls of the source. Calls come from the whole dose curve; as a rule, active = well fitted activation curve with a large enough effect in the signal ratio in the repeat runs (not every such curve was filed as active); inconclusive = weak or mixed curves; inactive = flat fitted curve, though single readings scatter; the % refers to the signal ratio.

Test: qHTS assay to identify small molecule agonists of the hypoxia (HIF-1) signaling pathway (AID 1224846)
Conditions: HRE-bla ME-180 cells, beta-lactamase ratio, 17 h; series mostly up to 76.8 µM; activation: at the top concentration
Excerpt: U.S. Tox21 Program National Center for Advancing Translational Sciences [NCATS] NIH Chemical Genomics Center [NCGC] U.S. Environmental Protection Agency [EPA] National Institutes of Environmental Health Sciences [NIEHS] National Toxicology Program [NTP] U.S. Food and Drug Administration [FDA] Tox21 Assay Overview: Hypoxia-inducible factor-1 (HIF-1) is the major hypoxia-regulated transcription factor that controls cellular responses to low oxygen concentration. HIF-1 is composed of two subunits: hypoxia responsive HIF-1-alpha and constitutively expressed HIF-1-beta, which is also known as aryl hydrocarbon receptor nuclear translocator. During hypoxic conditions, HIF-1-alpha heterodimerizes with HIF-1-beta and translocates into the nucleus where the HIF-1 complex binds to the hypoxia-response element (HRE) and activates expression of target genes such as VEGF (vascular endothelial growth factor). The HIF-1 pathway is essential to normal growth and development, and is involved in the pathophysiology of cancer, inflammation, and ischemia. Using a beta-lactamase reporter-gene under control of the hypoxia response element, a cell-based assay [CellSensor(TM) HRE-bla ME-180 from Life Technologies, Carlsbad, CA] was used to measure hypoxia-induced signaling. Tox21 10K library compounds were measured for their ability to induce the reporter gene activity.
Tox21 Assay Protocol Summary: HRE-bla ME-180 cells were dispensed at 2,000 cells per well in 6 uL of assay medium containing 0.5% dialyzed FBS into black wall/clear-bottom 1536-well plates using a Multidrop Combi (Thermo Scientific, Waltham, MA) dispenser. After the assay plates were incubated at 37C and 5% CO2 for 5 hrs, 23 nL of compounds dissolved in DMSO, positive controls or DMSO only was transferred to each well of the assay plate using a Pintool station (Kalypsys, San Diego, CA). The assay plates were incubated at 37C and 5% CO2 for 17 hrs. One uL of LiveBLAzerTM B/G FRET substrate (CCF4-AM) (Life Technologies) was added to each well using a Flying Reagent Dispenser (Aurora Discovery, San Diego, CA).
% is set by controls: 0 for no effect and ±100 for the full control effect.

Row | Compound | activation
1 | C=C(C)[C@H]1CC=C(C)CC1 | -0.601% (inactive)
2 | COC(C(=O)O)c1ccccc1 (stereo not given) | 0.435% (inactive)
3 | CCOC(=O)Nc1ccc2c(c1)N(C(=O)CCN1CCOCC1)c1ccccc1S2 | -0.648% [at 35.5 µM] (inactive)
4 | C=CCOCC(O)CS(=O)(=O)O (stereo not given) | -0.206% (inactive)
5 | Cc1cc(C)c(NC(=O)CN(CC(=O)O)CC(=O)O)c(C)c1Br | -0.711% [at 35.5 µM] (inactive)
6 | N#CCN(CC#N)CCN(CC#N)CC#N | -0.885% (inactive)
7 | CCCCCCC(=O)OCC | -0.849% (inactive)
8 | COc1cccc(OC)c1 | 1.09% (inactive)
9 | CO[Si](CCCNCCC[Si](OC)(OC)OC)(OC)OC | -0.319% (inactive)
10 | C=C(C)C(=O)OCCC(C)OC(=O)C(=C)C (stereo not given) | -1.22% (inactive)
11 | COc1cc(CCC(C)=O)ccc1O | 0.195% (inactive)
12 | C[N+](C)(C)CC[N+]1(C)Cc2c(Cl)c(Cl)c(Cl)c(Cl)c2C1 | -0.84% [at 35.5 µM] (inactive)
13 | COc1cc(C(=O)N2CCOCC2)cc(OC)c1OC | -1.2% [at 35.5 µM] (inactive)
14 | COc1ccc(COC=O)cc1 | -0.755% (inactive)
15 | Cc1nc(-c2ccc(OCC(C)C)c(C#N)c2)sc1C(=O)O | -0.79% [at 35.5 µM] (inactive)
16 | CC(C)=CCC/C(C)=C/C(=O)O | -0.969% (inactive)
17 | CC/C=C\C#N | -0.319% (inactive)
18 | CC(C=O)Cc1ccc(C(C)C)cc1 (stereo not given) | 0.508% (inactive)
19 | Cc1ccccc1C(=O)O | 0.222% (inactive)
20 | C/C=C1\C(=O)C[C@H]2[C@@H]3CCC4=CC(=O)CC[C@]4(C)[C@H]3CC[C@]12C | -1.04% [at 35.5 µM] (inactive)

Row | Compound | activation
21 | COc1cc(C)cc(O)c1 | -0.0584% (inactive)
22 | O=C1CC2(CCCC2)CC(=O)N1 | 1.24% [at 35.5 µM] (inactive)
23 | O=C1OC(=O)c2cc([N+](=O)[O-])ccc21 | -0.5% (inactive)
24 | NC(CS)C(=O)O (stereo not given) | -0.429% [at 35.5 µM] (inactive)
25 | CCCCCC[C@@H](CCC)C(=O)O | -0.561% [at 35.5 µM] (inactive)
26 | c1ccc2cnncc2c1 | 0.049% (inactive)
27 | C=C(C)C1CC=C(C)C(O)C1 (stereo not given) | -0.524% (inactive)
28 | CC(C)(C)C(=O)/C=C/c1ccc(Cl)cc1 | -1.32% (inactive)
29 | CCCC(C)C(=O)O (stereo not given) | 1.28% (inactive)
30 | CC(C)COC(=O)c1ccccc1O | 1.37% (inactive)
31 | CC1=CC(=O)CCC1 | 0.132% (inactive)
32 | Oc1ccc2c(c1)OC[C@@H](N1CCC(O)(c3ccc(F)cc3)CC1)[C@H]2O | 0.075% [at 35.5 µM] (inactive)
33 | CCCC(C)CO (stereo not given) | -0.868% (inactive)
34 | Nc1ccc2cc(S(=O)(=O)O)ccc2c1 | -0.271% (inactive)
35 | CC(C)CCCC(C)CCCC(C)CCCCC(C)CCCC(C)CCCC(C)C (stereo not given) | -2.44% [at 35.5 µM] (inactive)
36 | CCCCC1CCCCC(=O)O1 (stereo not given) | 0.124% (inactive)
37 | COC(=O)[C@H]1[C@H]2C[C@@H]3c4[nH]c5cc(OC)ccc5c4CCN3C[C@H]2C[C@@H](OC(=O)COc2ccc(OC)cc2)[C@@H]1OC | 0.619% [at 35.5 µM] (inactive)
38 | COc1ccc(N=[N+]([O-])c2ccc(OC)cc2)cc1 | -0.339% (inactive)
39 | Cc1ccc(N)cc1[N+](=O)[O-] | -0.848% (inactive)
40 | C(=C(c1ccccc1)c1ccccc1)c1ccccc1 | 2.3% (inactive)
